# Inconclusive results are not listed. Where a call stands in place of a potency, no number is given. Calls of active or inactive are those of the source. The call rests on the fitted dose curve; in most records, active means well fitted curve in the direction sought with a large enough effect; inconclusive means small, poorly fitted or top-dose-only effect, or another doubt; inactive means no such curve, though single readings can be large; an effect the other way counts as inactive or inconclusive.
# Experiments:
# [1] = qHTS assay for measurement of the activity of small molecule inhibitors on Zika virus induced Caspase-3 activity in human iPSC derived neural progenitor cells (hNPCs) (AID 1224857); conditions: hNPCs ZIKV-induced caspase-3/7, Caspase-Glo luminescence, 6 h; series mostly up to 45.7 µM; further: nearly all actives have a fitted effect of over 65% in size
# Summary of the method: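 Caspase-3/7 induction by a 6-hour ZIKV infection was quantified with a luminescent Caspase-Glo 3/7 reagent incubated 30 minutes at room temperature. Compounds were preincubated with hNPCs for 1 hour; inhibition was calculated against uninfected and infected control wells.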
# [2] = qHTS assay for measurement of the activity of small molecule inhibitors on Zika virus induced Caspase-3 activity in human astrocytoma cells (AID 1224859); conditions: SNB-19 ZIKV-induced caspase-3/7, luminescence, 6 h; series mostly up to 45.7 µM
# Summary of the method: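 In SNB-19 cells plated at 250 cells/well and grown 16-20 h, compounds were applied 1 h before ZIKV (2 FFU/cell). Six hours later caspase-3/7 luminescence was recorded.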
# [3] = qHTS Screen of the MIPE 4.0 Collection Against Ewings Sarcoma (RDES) (AID 1259252); conditions: RD-ES Ewing sarcoma viability, CellTiter-Glo, 48 h; series mostly up to 45.8 µM; further: nearly all actives have a fitted effect of over 35% in size; further: potency means the concentration at half of the fitted maximal effect
# Summary of the method: (§1)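 Dose series incubated 48 h with cells in RPMI plus 5% FBS, glutamine and penicillin/streptomycin; cell viability then quantified via CellTiter-Glo.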
# [4] = qHTS Screen of the MIPE 4.0 Collection Against Ewings Sarcoma (TC71) (AID 1259253); conditions: TC71 Ewing sarcoma viability, CellTiter-Glo, 48 h; series mostly up to 45.8 µM; further: nearly all actives have a fitted effect of over 40% in size; further: potency means the concentration at half of the fitted maximal effect
# Summary of the method: as §1
# [5] = qHTS Screen of the MIPE 4.0 Collection Against Ewings Sarcoma (EW8) (AID 1259255); conditions: EW8 Ewing sarcoma viability, CellTiter-Glo, 48 h; series mostly up to 45.8 µM; further: nearly all actives have a fitted effect of over 35% in size; further: potency means the concentration at half of the fitted maximal effect
# Summary of the method: as §1
# [6] = qHTS Screen of the MIPE 4.0 Collection Against Ewings Sarcoma (TC32) (AID 1259256); conditions: TC32 Ewing sarcoma viability, CellTiter-Glo, 48 h; series mostly up to 45.8 µM; further: nearly all actives have a fitted effect of over 45% in size; further: potency means the concentration at half of the fitted maximal effect
# Summary of the method: as §1
# [7] = qHTS assay to identify small molecule inhibitors of chordoma cells - UCH-2 (AID 1259356); conditions: UCH-2 chordoma viability, CellTiter-Glo ATP luminescence, 48 h; series mostly up to 46.1 µM; further: potency means the concentration at half of the fitted maximal effect
# [8] = qHTS assay to identify small molecule inhibitors of chordoma cells - UCH-1 (AID 1259355); conditions: UCH-1 chordoma viability, CellTiter-Glo, 48 h, combination, with auranofin plus four topoisomerase inhibitors; series mostly up to 46.1 µM; further: nearly all actives have a fitted effect of over 55% in size; further: potency means the concentration at half of the fitted maximal effect
# Summary of the method: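 Cells (800/well) were seeded and left overnight at 37 C, 5% CO2, then treated with drugs at 15 concentrations plus a combination mix of auranofin, camptothecin, doxorubicin, rubitecan and topotecan. Viability after 48hr was read by CellTiter-Glo luminescence.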
# [9] = Identifying Small Molecule Inhibitors of Pancreatic Cancer Stem Cells (A2780, Spheroid) (AID 1259357); conditions: Potency: A2780 spheroid viability; series mostly up to 46.1 µM;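 further: compound exposure lasted 48 h before the ATP luminescence read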
# Summary of the method: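 Cytotoxicity read by CellTiter-Glo luminescence after 48 h compound exposure at 37C; percent activity scaled between DMSO-treated cells and cell-free wells. Spheroid formats used cells pre-formed 14 days in stem cell media on hydrogel.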
Compound,Potency [1],Potency [2],Potency [3],Potency [4],Potency [5],Potency [6],Potency [7],Potency [8],Potency [9]
CN(C)CCc1c[nH]c2ccc(C[C@H]3COC(=O)N3)cc12,inactive,inactive,inactive,inactive,inactive,inactive,inactive,,
Cc1nnc(C(=O)NC(C)(C)c2nc(C(=O)NCc3ccc(F)cc3)c(O)c(=O)n2C)o1,inactive,inactive,inactive,inactive,,inactive,,,
Cc1nnc(NS(=O)(=O)c2ccc(N)cc2)s1,inactive,inactive,14.8 µM (active),10.5 µM (active),13.2 µM (active),,inactive,inactive,
CCc1cc(C(N)=S)ccn1,inactive,inactive,inactive,20.9 µM (active),inactive,,inactive,inactive,
CC1CC2C3CCC4=CC(=O)C=C[C@]4(C)[C@@]3(F)[C@@H](O)C[C@]2(C)[C@@]1(O)C(=O)CO (stereo partly drawn),inactive,inactive,inactive,inactive,,inactive,,,
C[C@@H](NCCCc1cccc(C(F)(F)F)c1)c1cccc2ccccc12,inactive,inactive,inactive,1.48 µM (active),inactive,,25.9 µM (active),,
COc1cc(NCc2ccc3nc(N)nc(N)c3c2C)cc(OC)c1OC,inactive,inactive,3.32 µM (active),0.833 µM (active),1.32 µM (active),0.833 µM (active),inactive,,
CN(Cc1cc(Br)cc(Br)c1N)C1CCCCC1,inactive,inactive,inactive,inactive,inactive,inactive,inactive,,
COc1ccc(-c2ccc3cc(C(=O)O)ccc3c2)cc1C12CC3CC(CC(C3)C1)C2,inactive,inactive,2.09 µM (active),2.96 µM (active),inactive,,inactive,inactive,
Cc1onc(-c2ccccc2Cl)c1C(=O)N[C@@H]1C(=O)N2[C@@H]1SC(C)(C)[C@@H]2C(=O)O,inactive,inactive,inactive,inactive,inactive,inactive,inactive,inactive,
Oc1c(Cl)cc(Cl)c2cccnc12,inactive,inactive,13.2 µM (active),10.5 µM (active),8.33 µM (active),7.43 µM (active),23.1 µM (active),,
COc1cc2c(Nc3ccc(Br)cc3F)ncnc2cc1OCC1CCN(C)CC1,inactive,inactive,16.6 µM (active),5.9 µM (active),5.26 µM (active),,,5.01 µM (active),inactive
NC(N)=NC(N)=NCCc1ccccc1,inactive,inactive,11.8 µM (active),18.7 µM (active),16.6 µM (active),,inactive,inactive,
COc1cccc(N(C)C(=S)Oc2ccc3c(c2)CCCC3)n1,inactive,inactive,inactive,inactive,,inactive,inactive,inactive,
Cc1ccnc2c1NC(=O)c1cccnc1N2C1CC1,inactive,inactive,inactive,inactive,,inactive,inactive,inactive,
NC(=O)c1cccnc1,inactive,inactive,inactive,inactive,,inactive,inactive,,
CCCCCCNC(=O)n1cc(F)c(=O)[nH]c1=O,inactive,inactive,13.2 µM (active),8.33 µM (active),,18.7 µM (active),inactive,inactive,
CO[C@@H]1[C@@H](OC(N)=O)[C@@H](O)[C@H](Oc2ccc3c(O)c(NC(=O)c4ccc(O)c(CC=C(C)C)c4)c(=O)oc3c2C)OC1(C)C,inactive,inactive,5.9 µM (active),4.69 µM (active),,5.9 µM (active),inactive,inactive,
CCOC(=O)[C@H](CCc1ccccc1)N[C@H]1CCc2ccccc2N(CC(=O)O)C1=O,inactive,inactive,23.5 µM (active),20.9 µM (active),,23.5 µM (active),inactive,inactive,
CC[C@H](C)C(=O)O[C@H]1C[C@@H](C)C=C2C=C[C@H](C)[C@H](CC[C@@H]3C[C@@H](O)CC(=O)O3)[C@H]21,inactive,inactive,18.7 µM (active),14.8 µM (active),,7.43 µM (active),inactive,,
CCN(CC)CC#CCOC(=O)C(O)(c1ccccc1)C1CCCCC1 (stereo not drawn),inactive,inactive,inactive,inactive,,inactive,inactive,inactive,
NCCCC(O)(P(=O)(O)O)P(=O)(O)O,inactive,inactive,inactive,inactive,,inactive,inactive,inactive,

# — PubChem BioAssay (NCATS)
